{"source": "paper PMC11574364", "test_in_all_cases": "protein domain microarray probed with biotinylated miRNA; Domain array: 20 mM Tris-HCl pH 7.4, 200 mM KCl, 0.2 mM EDTA, 0.05% NP40, 2 ug/ul heparin, overnight 4 C. ORF array: PBS pH 7.0 with RNase inhibitor, 100 ng RNA; high values mean tight binding", "conditions_in_all_cases": "ssRNA", "key": {"[1]": {"target": "T1, YTHDF1 (Homo sapiens, UniProt Q9BYJ9)", "T1 sequence": "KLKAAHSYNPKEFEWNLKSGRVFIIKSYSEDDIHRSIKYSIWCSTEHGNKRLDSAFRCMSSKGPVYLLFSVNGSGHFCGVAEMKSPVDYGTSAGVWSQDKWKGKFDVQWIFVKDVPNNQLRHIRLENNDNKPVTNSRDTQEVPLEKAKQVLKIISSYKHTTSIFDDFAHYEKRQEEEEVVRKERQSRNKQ"}, "[2]": {"target": "T2, RBM27 (Homo sapiens, UniProt Q9P2N5)", "T2 sequence": "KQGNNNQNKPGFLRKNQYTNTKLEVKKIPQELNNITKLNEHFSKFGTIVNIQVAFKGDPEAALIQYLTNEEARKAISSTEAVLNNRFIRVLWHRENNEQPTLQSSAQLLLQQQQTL"}, "[3]": {"target": "T3, STAU2(3) (Homo sapiens, UniProt Q9NUL3)", "T3 chain": "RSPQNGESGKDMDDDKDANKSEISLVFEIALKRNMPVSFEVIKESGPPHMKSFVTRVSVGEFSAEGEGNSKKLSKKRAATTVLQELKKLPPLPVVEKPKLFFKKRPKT"}, "[4]": {"target": "T4, RKHD3(1-2) (Homo sapiens, UniProt Q6ZN04)", "T4 sequence": "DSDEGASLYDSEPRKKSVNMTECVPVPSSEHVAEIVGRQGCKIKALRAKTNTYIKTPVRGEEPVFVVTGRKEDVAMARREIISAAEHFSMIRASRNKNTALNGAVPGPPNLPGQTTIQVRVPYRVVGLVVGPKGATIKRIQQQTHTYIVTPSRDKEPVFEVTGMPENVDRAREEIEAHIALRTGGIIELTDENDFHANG"}, "[5]": {"target": "T5, RBM19(2-4) (Homo sapiens, UniProt Q9Y4C8)", "T5 sequence": "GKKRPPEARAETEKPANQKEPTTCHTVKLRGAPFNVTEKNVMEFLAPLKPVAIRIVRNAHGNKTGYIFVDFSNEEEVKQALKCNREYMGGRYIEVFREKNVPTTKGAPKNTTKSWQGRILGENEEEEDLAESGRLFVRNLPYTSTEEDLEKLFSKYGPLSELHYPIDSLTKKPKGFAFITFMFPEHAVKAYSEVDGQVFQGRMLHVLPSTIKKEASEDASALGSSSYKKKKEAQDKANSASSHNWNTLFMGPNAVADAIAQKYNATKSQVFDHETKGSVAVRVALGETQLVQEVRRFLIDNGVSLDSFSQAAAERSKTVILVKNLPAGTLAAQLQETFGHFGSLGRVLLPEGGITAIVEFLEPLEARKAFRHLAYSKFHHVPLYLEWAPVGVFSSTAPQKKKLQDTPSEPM"}, "[6]": {"target": "T6, RBM26(2) (Homo sapiens, UniProt Q5T8P6)", "T6 sequence": "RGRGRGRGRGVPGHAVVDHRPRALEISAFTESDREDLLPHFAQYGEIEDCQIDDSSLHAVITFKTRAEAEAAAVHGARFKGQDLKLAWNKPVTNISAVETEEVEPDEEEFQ"}, "[7]": {"target": "T7, RBM14 (Homo sapiens, UniProt Q96PK6)", "T7 sequence": "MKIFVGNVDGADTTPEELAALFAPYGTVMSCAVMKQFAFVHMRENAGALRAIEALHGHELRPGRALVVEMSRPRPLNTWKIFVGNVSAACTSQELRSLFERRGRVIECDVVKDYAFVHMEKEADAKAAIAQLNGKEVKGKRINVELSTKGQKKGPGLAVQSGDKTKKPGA"}, "[8]": {"target": "RALYL (Homo sapiens, UniProt Q86SE5)", "sequence (Q86SE5 1-115)": "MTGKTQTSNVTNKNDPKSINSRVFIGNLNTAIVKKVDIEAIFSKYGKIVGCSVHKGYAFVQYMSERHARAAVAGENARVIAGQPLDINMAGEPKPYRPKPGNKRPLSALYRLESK"}, "[9]": {"target": "T8, PIG38 (Homo sapiens, UniProt Q8TC92)", "T8 sequence": "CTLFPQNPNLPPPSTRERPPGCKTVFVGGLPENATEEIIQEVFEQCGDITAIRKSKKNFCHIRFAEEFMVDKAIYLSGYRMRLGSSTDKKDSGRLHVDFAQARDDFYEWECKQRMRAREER"}, "[10]": {"target": "KRR1 (Homo sapiens, UniProt Q13601)", "sequence (Q13601 36-250)": "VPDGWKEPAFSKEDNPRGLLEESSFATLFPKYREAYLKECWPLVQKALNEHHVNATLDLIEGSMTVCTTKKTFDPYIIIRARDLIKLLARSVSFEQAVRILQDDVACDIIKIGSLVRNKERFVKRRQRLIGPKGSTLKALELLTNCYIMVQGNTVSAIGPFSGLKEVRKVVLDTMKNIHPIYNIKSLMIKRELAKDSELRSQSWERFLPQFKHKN"}}, "data": [{"sequence": "CAGUGCAAUGAUGAAAGGGCAU", "values": [{"measurement": "binding signal", "setting": "[1]", "value": "51.305 ± 0.0212", "unit": "fluorescence intensity"}, {"measurement": "binding signal", "setting": "[2]", "value": "288 ± 4.19", "unit": "fluorescence intensity"}, {"measurement": "binding signal", "setting": "[3]", "value": "37.5 ± 2.47", "unit": "fluorescence intensity"}, {"measurement": "binding signal", "setting": "[4]", "value": "1440 ± 55", "unit": "fluorescence intensity"}, {"measurement": "binding signal", "setting": "[5]", "value": "2090 ± 439", "unit": "fluorescence intensity"}, {"measurement": "binding signal", "setting": "[6]", "value": "25.8 ± 3.42", "unit": "fluorescence intensity"}, {"measurement": "binding signal", "setting": "[7]", "value": "23.1 ± 3.36", "unit": "fluorescence intensity"}, {"measurement": "binding signal", "setting": "[8]", "value": "381 ± 18.7", "unit": "fluorescence intensity"}, {"measurement": "binding signal", "setting": "[9]", "value": "31.7 ± 0.785", "unit": "fluorescence intensity"}, {"measurement": "binding signal", "setting": "[10]", "value": "74.2 ± 2.13", "unit": "fluorescence intensity"}]}, {"sequence": "UGAGGUAGUAGGUUGUAUAGUU", "values": [{"measurement": "binding signal", "setting": "[1]", "value": "22.8 ± 4.72", "unit": "fluorescence intensity"}, {"measurement": "binding signal", "setting": "[2]", "value": "102 ± 16.8", "unit": "fluorescence intensity"}, {"measurement": "binding signal", "setting": "[4]", "value": "1250 ± 20.7", "unit": "fluorescence intensity"}, {"measurement": "binding signal", "setting": "[5]", "value": "902 ± 121", "unit": "fluorescence intensity"}, {"measurement": "binding signal", "setting": "[6]", "value": "23.4 ± 0.552", "unit": "fluorescence intensity"}, {"measurement": "binding signal", "setting": "[8]", "value": "319 ± 85.1", "unit": "fluorescence intensity"}, {"measurement": "binding signal", "setting": "[9]", "value": "21.4 ± 1.44", "unit": "fluorescence intensity"}, {"measurement": "binding signal", "setting": "[10]", "value": "20.5 ± 1.99", "unit": "fluorescence intensity"}]}, {"sequence": "UGAGGUAGUAGGUUGUGUGGUU", "values": [{"measurement": "binding signal", "setting": "[1]", "value": "113 ± 10.3", "unit": "fluorescence intensity"}, {"measurement": "binding signal", "setting": "[2]", "value": "985 ± 77.1", "unit": "fluorescence intensity"}, {"measurement": "binding signal", "setting": "[3]", "value": "121 ± 14.8", "unit": "fluorescence intensity"}, {"measurement": "binding signal", "setting": "[4]", "value": "1502 ± 3.98", "unit": "fluorescence intensity"}, {"measurement": "binding signal", "setting": "[5]", "value": "1520 ± 225", "unit": "fluorescence intensity"}, {"measurement": "binding signal", "setting": "[6]", "value": "248 ± 3.91", "unit": "fluorescence intensity"}, {"measurement": "binding signal", "setting": "[7]", "value": "66.3 ± 8.01", "unit": "fluorescence intensity"}, {"measurement": "binding signal", "setting": "[8]", "value": "1030 ± 103", "unit": "fluorescence intensity"}, {"measurement": "binding signal", "setting": "[9]", "value": "72.8 ± 3.97", "unit": "fluorescence intensity"}, {"measurement": "binding signal", "setting": "[10]", "value": "153 ± 3.37", "unit": "fluorescence intensity"}]}, {"sequence": "UAGCUUAUCAGACUGAUGUUGA", "values": [{"measurement": "binding signal", "setting": "[2]", "value": "145 ± 5.61", "unit": "fluorescence intensity"}, {"measurement": "binding signal", "setting": "[4]", "value": "1110 ± 41.5", "unit": "fluorescence intensity"}, {"measurement": "binding signal", "setting": "[5]", "value": "901 ± 119", "unit": "fluorescence intensity"}, {"measurement": "binding signal", "setting": "[8]", "value": "190 ± 59.9", "unit": "fluorescence intensity"}]}, {"sequence": "UGAGGUAGUAGGUUGUAUGGUU", "values": [{"measurement": "binding signal", "setting": "[1]", "value": "76.9 ± 5.2", "unit": "fluorescence intensity"}, {"measurement": "binding signal", "setting": "[2]", "value": "657 ± 47.5", "unit": "fluorescence intensity"}, {"measurement": "binding signal", "setting": "[3]", "value": "60.2 ± 7.26", "unit": "fluorescence intensity"}, {"measurement": "binding signal", "setting": "[4]", "value": "1740 ± 134", "unit": "fluorescence intensity"}, {"measurement": "binding signal", "setting": "[5]", "value": "1810 ± 313", "unit": "fluorescence intensity"}, {"measurement": "binding signal", "setting": "[6]", "value": "298 ± 14", "unit": "fluorescence intensity"}, {"measurement": "binding signal", "setting": "[7]", "value": "39.7 ± 3.13", "unit": "fluorescence intensity"}, {"measurement": "binding signal", "setting": "[8]", "value": "1090 ± 62.2", "unit": "fluorescence intensity"}, {"measurement": "binding signal", "setting": "[9]", "value": "53 ± 2.3", "unit": "fluorescence intensity"}, {"measurement": "binding signal", "setting": "[10]", "value": "92.2 ± 12.2", "unit": "fluorescence intensity"}]}, {"sequence": "AGAGGUAGUAGGUUGCAUAGUU", "values": [{"measurement": "binding signal", "setting": "[1]", "value": "52.7 ± 4.33", "unit": "fluorescence intensity"}, {"measurement": "binding signal", "setting": "[2]", "value": "486 ± 29.4", "unit": "fluorescence intensity"}, {"measurement": "binding signal", "setting": "[3]", "value": "34.1 ± 5.01", "unit": "fluorescence intensity"}, {"measurement": "binding signal", "setting": "[4]", "value": "2320 ± 70.7", "unit": "fluorescence intensity"}, {"measurement": "binding signal", "setting": "[5]", "value": "2390 ± 546", "unit": "fluorescence intensity"}, {"measurement": "binding signal", "setting": "[6]", "value": "168 ± 6.55", "unit": "fluorescence intensity"}, {"measurement": "binding signal", "setting": "[7]", "value": "26.3 ± 7.16", "unit": "fluorescence intensity"}, {"measurement": "binding signal", "setting": "[8]", "value": "932 ± 89.3", "unit": "fluorescence intensity"}, {"measurement": "binding signal", "setting": "[9]", "value": "44.1 ± 0.488", "unit": "fluorescence intensity"}, {"measurement": "binding signal", "setting": "[10]", "value": "73.6 ± 7.55", "unit": "fluorescence intensity"}]}]}
